Laboratory results published in PubChem BioAssay AID1117319 (Southern Research Institute, 2015).
Several values for one entry are separate records, joined by “and”; a condition that tells them apart may be missing. Equal entries are not always repeated. The campaign covered roughly 260,000 compounds. About 1,500 (0.58%) were called active. Inconclusive results (about 5%) are left out.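 Rule for the calls: active = inhibition above a set limit at one or more doses, reproduced on every date tested; inconclusive = results disagree between test dates, or hit never tested in dose response; inactive = the rest.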 These entries were drawn from the full list. Measured potencies and affinities stand elsewhere.

These compounds were tested against Virion infectivity factor (Human immunodeficiency virus type 1 group M subtype B (isolate BH10)) + Virion infectivity factor (Human immunodeficiency virus type 1 group M subtype B (isolate BRU/LAI)) + Virion infectivity factor (Human immunodeficiency virus type 1 group M subtype B (isolate PCV12)) + Virion infectivity factor (Human immunodeficiency virus type 1 group M subtype B (isolate HXB2)) + DNA dC->dU-editing enzyme APOBEC-3G (Homo sapiens) (UniProt P69720+P69721+P69722+P69723+Q9HC16) (assay: HIV-1 Vif–A3G interaction blockers – biochemical, TR-FRET, GST-Vif 1-94, biotin-A3G peptide, dose response retest, primary screen (AID 1117319;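 note: Vif residues 1-94 fused to GST binding biotinylated APOBEC3G peptide 110-148; 0% = full assay without inhibitor and 100% = GST in place of GST-Vif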)). Settings: TR-FRET GST-Vif / biotin-A3G peptide binding; stronger effect = higher value.

inhibition, inactive:
C=CCN1C(C(=O)c2ccccc2)=C(OC(=O)COc2ccccc2)c2ccccc2S1(=O)=O -2.45%
COc1cc(OC)cc(-c2cc(N3C(=O)Nc4ccccc4N3O)n[nH]2)c1 2.06%
CCN(CC)CCCC(C)Nc1nccc2cccc(Cl)c12 (centres undefined) -1%
C=CCn1c(SCC(=O)NCCCC(=O)OCC)nc2scc(-c3ccco3)c2c1=O -13%
C=CCn1c(SCC(=O)NCCOC)nc2scc(-c3ccco3)c2c1=O 27.8%
Cc1onc(-c2c(F)cccc2Cl)c1C(=O)Nc1nccs1 -2.44%
Cc1onc(-c2c(F)cccc2Cl)c1C(=O)Nc1nnc(-c2ccccc2)s1 -20.2%
CCN1CCN(C(=O)c2ccc(CSc3ccc(C)cc3)cc2)CC1 -0.41%
O=C(Cn1c(=O)oc2ccccc21)Nc1ccc(S(=O)(=O)N2CCCCC2)cc1 16%
O=Cc1cccc(OCc2cccc3ccccc23)c1 -9.48%
c1ccc2c(c1)CCCN2Cc1nnnn1C1CCCC1 4.12%
c1ccc(Cc2nnc3n2CCCCC3)cc1 -1.19%
CSc1ccccc1NC(=O)CN(C)C(=O)c1c(C)nn(Cc2ccccc2)c1C 0.13%
CCc1ccc(NS(=O)(=O)c2ccc3[nH]cc(C(=O)N(C)Cc4ccco4)c(=O)c3c2)cc1 6.93%
CN(Cc1ccco1)C(=O)c1c[nH]c2ccc(S(=O)(=O)Nc3ccc4c(c3)OCCO4)cc2c1=O 11.3%
CC(C)N(C(=O)[C@H]1C[C@H](CC(=O)NCCN2CCOCC2)C(=O)N2CCc3c([nH]c4ccc(Cl)cc34)[C@]12C)C(C)C -2.31%
C=CCn1c(COc2ccccc2F)nnc1SCC(=O)NC(=O)NCc1ccco1 13.7%
C=CCn1c(COc2cccc(C)c2)nnc1SCC(=O)NC(=O)NCc1ccco1 3.84% and 20.2%
CC(C)(C)NC(=O)/C=C/c1cccs1 -6.7%
COc1ccc(/C=C2/C(=O)N=C(N)N2C)cc1OC -1.18%
COC(=O)c1ccc(Sc2nnnn2-c2ccccc2)c([N+](=O)[O-])c1 4.9%
CC(=O)c1ccc(Sc2nnnn2-c2ccccc2)c([N+](=O)[O-])c1 7.06%
Cc1csc(NC(=O)Cc2ccccc2[N+](=O)[O-])n1 -11%
CN(C(=O)CSc1nnc2ccccn12)C1CCS(=O)(=O)C1 (centres undefined) 5.32%
Cc1ccc(OCCCC(=O)Nc2ccc(S(N)(=O)=O)cc2)cc1 -3.06%
O=C1C=C(Nc2ccccc2O)c2ccccc2C1=O 29.9%
O=C1C=C(Nc2cccnc2)c2ccccc2C1=O -2.43%
O=[N+]([O-])c1ccc(Cl)c(/C=N/N2CCN(Cc3ccc(Cl)cc3)CC2)c1 -0.57%
CCOc1ccc(N/C(C)=C/C(=O)c2ccc(C)o2)cc1 1.46%
COc1cccc(C2Nc3ccc4ccccc4c3C3=C2C(=O)CCC3)c1O (centres undefined) -3.25%
CC1(C)CC(=O)C2=C(C1)c1c(ccc3ccccc13)NC2c1ccco1 (centres undefined) 7.86%
Cc1onc(-c2ccccc2Cl)c1C(=O)NCc1ccccn1 -1.21%
COC(=O)COC(=O)CC(CC(N)=O)c1ccccc1 (centres undefined) -2.81%
Cc1cc(C(=O)Nc2nc3c(C)cccc3s2)c(C)o1 17.4%
COC(=O)Nc1nc2c(C)cccc2s1 1.68%
Cc1c(C(=O)c2ccc([N+](=O)[O-])cc2)c(=O)n(C)c(=O)n1C -3.13%
CCC(=O)N1CCC2(CC1)Oc1ccc(F)cc1C(=O)C21CC(c2cccnc2)=NO1 (centres undefined) 3.73%
CCOC(=O)C(Cc1ccnnc1)=NO -0.8%
CCOC(=O)C(=O)Cc1nc2ccccc2s1 -1.72%
Cc1nc2sc(C(c3ccco3)N3CCN(c4ccc(F)cc4)CC3)c(O)n2n1 (centres undefined) 13.8%
Cc1cc(C(=O)CN2CCCC2)c(C)n1-c1ccc(Cl)cc1 1.44%
CC(=O)Oc1ccc2c(c1)C(=O)c1ccccc1CO2 7.33%
O=C(Oc1ccc2c(c1)C(=O)c1ccccc1CO2)c1ccccc1 1.85%
COc1ccc(CNC(=O)COC(=O)c2cccc(S(=O)(=O)N3CCOCC3)c2)cc1 10.9%
COc1ccc(NC(=O)c2cnc3n(c2=O)CCS3)cc1OC 10.7%
CCOc1ccc(/C=C(\C(=O)O)c2ccc(S(=O)(=O)N3CCOCC3)s2)cc1OC 28.4%
O=S(=O)(Cc1cc(Sc2ccc(Cl)cc2)nc(-c2ccccc2)n1)c1ccccc1 3.1%
CC1CN(Cc2ccco2)C(=S)NC1=O (centres undefined) 1.05%
O=C1C2C(C(=O)N1Cc1ccco1)C1C=CC2C12CC2 (centres undefined) -1.81%
O=C1CCN(Cc2ccco2)C(=S)N1 3.3%
O=C1CC(=O)N(Cc2cccs2)C(=O)N1 18%
COc1ccc(-n2c(=O)c(CCC(=O)N(C)Cc3cccs3)nc3ccccc32)cc1 -5.63%
COc1ccccc1NS(=O)(=O)c1ccc(C)c(C(=O)NCC2(N(C)C)CCCCC2)c1 -8.71%
CCOC(=O)c1cc2cc(OC)ccc2nc1C 4.64%
Cc1nc2ccc(F)cc2cc1C(=O)NC(C)C -0.13%
CCc1nc(NCc2ccc3c(c2)OCO3)c2oc3ccccc3c2n1 5.19%
CCNC(=O)CN(c1ccc(CC)cc1)S(C)(=O)=O -1.87%
Cc1nc(Nc2ccc(Cl)c(Cl)c2)sc1C(/C=C/c1ccc2c(c1)OCO2)=NNc1ccc([N+](=O)[O-])cc1[N+](=O)[O-] 0.47%
CCCN(CC(=O)Nc1ccccc1OC)C(=O)Cn1[nH]c(=O)c2ccccc2c1=O -0.74%
O=C(O)/C(=C\c1cccc(O)c1)c1ccc(S(=O)(=O)N2CCCC2)s1 14.8%
O=C(O)/C(=C\c1cccc(F)c1)c1ccc(S(=O)(=O)N2CCCC2)s1 18.6%
CN(CCC#N)C(=O)CC(Cc1ccccc1)C1CCOC(C)(C)C1 (centres undefined) 28.5%
CC(C)n1cnc2cc(NCc3ccccn3)ccc21 14.4%
CCCn1cnc2cc(NCc3ccc(Br)cc3)ccc21 -8.23%
CCCn1cnc2cc(NCc3ccccc3O)ccc21 -2.34%
CCn1cnc2cc(NCc3ccncc3)ccc21 18.7%
CCNC(=S)NCCN1CCCCC1 -5.58%
Cc1cc(C)cc(NC(=O)Cn2cc3c(n2)CCCCC3)c1 0.97%
CC(=O)Nc1ccc(NC(=O)Cn2cc3c(n2)CCCC3)cc1 -2.34%
Cc1cc(C)c2c(N)c(-c3nc4ccccc4[nH]3)sc2n1 1.28%
CCN(CC)c1ccc(N2C(=O)CSC2=S)cc1 -8.43%
O=C1CSC(=S)N1c1ccccc1 -4.55%
Cc1ccc(S(=O)(=O)Nc2cccc(C(=O)N3CCCC3)c2)cc1F 3.33%
CC(C)c1cc(=O)oc2c3c4c(cc12)CCCN4CCC3 13.8%
O=c1oc2c3c4c(cc2c(C(F)(F)F)c1CCN1CCOCC1)CCCN4CCC3 16.6%
N/C(=N\OC(=O)CN1C(=O)c2ccccc2C1=O)c1ccc(Cl)cc1 -10.1%
COc1ccc(N2CCN(C(=O)COC(=O)c3oc4ccc(OC)cc4c3C)CC2)cc1 1.73%
COc1ccc(NC(=O)C(NC(C)=O)C(=O)NCc2ccccc2)cc1 (centres undefined) 2.8%
CC(=O)Nc1ccn(-c2ccccc2)n1 15.9%
O=C(Nc1ccn(-c2ccccc2)n1)c1ccc(Cl)cc1 -12.3%
COc1ccc(S(=O)(=O)N(CC(=O)NCc2ccco2)C2CCCCC2)cc1OC 24%
COC(=O)c1cc([N+](=O)[O-])c(C)c(C)n1 -2.89%
CCN1CCc2c(C#N)c(N3CCOCC3)nc(NCc3ccccc3)c2C1 13.6%
CCN1CCc2c(C#N)c(N3CCCCC3)nc(NCc3ccccc3)c2C1 25.2%
CCCc1c(C)[nH]c2ccccc2c1=O 6.62%
CC1=NN(c2ccc(C)cc2)C(=O)/C1=C\C=C\c1ccccc1 -3.38%
CC1=NN(c2cccc(C(=O)O)c2)C(=O)/C1=C\C=C/c1ccccc1 29.5%
CC1=NN(c2ccc(Cl)c(C(=O)O)c2)C(=O)C1 29.9%
CC1=NN(c2ccc(Cl)c(C(=O)O)c2)C(=O)/C1=C\c1ccc(-c2ccc(C(=O)O)cc2)o1 1.61%
O=C(CSc1nnc(CCCO)n1-c1ccccc1)Nc1nccs1 -0.69%
CCOc1cc(CNCCO)cc(Br)c1OCc1ccc(Cl)cc1 -0.39%
Nc1cc(=O)nc(SCC(=O)Nc2ccccc2Cl)n1-c1ccccc1 -1.2%
Cc1ncsc1CCSc1nc2ccccc2c(=O)n1C -1.02%
COc1cc(OC)cc(C(=O)Nc2cccnc2)c1 7.36%
COc1ccc(S(=O)CC(=O)Nc2ccccc2Cl)cc1 (centres undefined) -2.59%
CCN(CC)c1ccc(C=Nc2ccccc2C)c(O)c1 -5.2%
CCN(CC)c1ccc(C=Nc2cc(C)cc(C)c2)c(O)c1 9.03%
CCN(CC)c1ccc(C=Nc2ccc(C#N)cc2)c(O)c1 -0.77%
CCN(CC)c1ccc(C=Nc2ccccc2)c(O)c1 29.3%
